BAZ2B inh: qHTS Assay for Inhibitors of BAZ2B. AlphaScreen BAZ2B-H3K14Ac peptide displacement. Potency, µM (doses to about 114 µM), hits mostly inhibitors. Bromodomain adjacent to zinc finger domain protein 2B (Homo sapiens), Q9UIF8. AID 504333, 2011. actives 4.4% (n = 360,000); further: nearly all actives have a fitted effect of over 60% in size
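Compounds, titrated to a top concentration of 110 uM, were incubated 30 min at room temperature with preformed BAZ2B/acetyl-K14 H3 peptide complex (50 nM each). Proximity signal was measured by AlphaScreen after 20 min with beads.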
HP1b chromo inh: HTS for Inhibitors of HP1-beta Chromodomain Interactions with Methylated Histone Tails. AlphaScreen HP1-beta / biotin-H3K9me3 peptide binding. actives 0.56% (n = 390,000). Potency, µM (top dose mostly 114 µM), hits mostly inhibitors. Chromobox protein homolog 1 (Homo sapiens), P83916; further: nearly all actives have a fitted effect of over 70% in size
Target sequence (P83916 whole entry, looked up): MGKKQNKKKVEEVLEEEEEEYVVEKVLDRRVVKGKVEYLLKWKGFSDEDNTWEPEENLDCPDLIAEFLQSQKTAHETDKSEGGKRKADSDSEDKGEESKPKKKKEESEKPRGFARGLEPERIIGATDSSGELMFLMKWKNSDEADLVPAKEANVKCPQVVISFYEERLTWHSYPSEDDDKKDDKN
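AlphaScreen: HP1-beta (50 nM) preformed 30 min with biotin-H3(1-18)K9me3 peptide (50 nM) in PBS pH 7.4, 0.01% Tween-20. Compound added for 30 min at RT, then streptavidin donor/nickel chelate acceptor beads (10 ug/mL) for 30 min.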
G9a inh: qHTS Assay for Inhibitors of Histone Lysine Methyltransferase G9a; Histone-lysine N-methyltransferase EHMT2 (Homo sapiens), Q96KQ7; G9a H3K9 monomethylation, AlphaScreen, 2 h; Potency, µM (highest dose often 102 µM), hits mostly inhibitors; actives 8.8% (n = 350,000); AID 504332, 2011; further: nearly all actives have a fitted effect of over 75% in size
Target sequence (Q96KQ7 913-1193 limits assumed): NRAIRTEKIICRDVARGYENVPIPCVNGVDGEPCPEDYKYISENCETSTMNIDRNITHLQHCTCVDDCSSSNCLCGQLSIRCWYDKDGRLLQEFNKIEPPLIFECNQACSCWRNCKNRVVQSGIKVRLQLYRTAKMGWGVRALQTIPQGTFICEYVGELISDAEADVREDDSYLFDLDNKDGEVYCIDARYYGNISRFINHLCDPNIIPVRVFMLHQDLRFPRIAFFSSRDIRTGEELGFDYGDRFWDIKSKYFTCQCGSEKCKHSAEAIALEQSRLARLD
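Compounds were preincubated with 20 nM G9a for 15 min, after which biotinylated H3K9 peptide (500 nM) and SAM (20 uM) started a 2 h room-temperature reaction. Monomethylated product was quantified by antibody-based AlphaScreen chemiluminescence.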
JMJD2A Tudor inh: qHTS Assay for Inhibitors of JMJD2A-Tudor Domain; AlphaScreen JMJD2A-Tudor / H3K4me3 peptide binding; Potency, µM (top dose mostly 114 µM), actives largely listed as inhibitors; actives 4.4% (n = 390,000); AID 504339, 2011; further: nearly all actives have a fitted effect of over 50% in size
L3MBTL1 inh: qHTS Assay for the Inhibitors of L3MBTL1; AID 485360, 2010; Potency, µM (titrated, usually from 57.1 µM), hits mostly inhibitors; actives 0.66% (n = 230,000); AlphaScreen L3MBTL1–H3K9me1 peptide binding; Lethal(3)malignant brain tumor-like protein 1 (Homo sapiens), Q9Y468; further: nearly all actives have a fitted effect of over 60% in size
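AlphaScreen proximity signal between nickel-chelate acceptor and streptavidin donor beads (final 10 ug/mL) reports binding of 50 nM L3MBTL1 to 75 nM biotin-H3 K9me1 peptide; complex incubated with compounds 30 min at room temperature; cefsulodin titration as control.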
Each line names hits and unclear results; the compound was inactive in the other large screens; ! = a repeat was not active. Most compounds without a hit are left out; they make up all but 11% or so of the library. The call rests on the fitted dose curve; in most records, active means well fitted inhibition curve with a large enough effect; inconclusive means small, poorly fitted or top-dose-only effect; inactive means no such curve, though single readings can be large or run the other way.

COc1ccc(CNC(=O)CCc2c(C)nc3c(c(C)nn3-c3ccccc3)c2C)cc1	none (no result: L3MBTL1 inh)
COCCNC(=S)N/N=C/c1ccccc1C(=O)O	BAZ2B inh inconclusive, G9a inh 8.91µM, JMJD2A Tudor inh inconclusive (no result: L3MBTL1 inh)
O=C(O)c1ccc(COc2ccccc2/C=C2\NC(=O)N(Cc3ccc(F)cc3)C2=O)cc1	G9a inh inconclusive
Cc1c(-n2c(-c3ccccc3Cl)n[nH]c2=S)c(=O)n(-c2ccccc2)n1C	BAZ2B inh inconclusive, G9a inh 45µM, JMJD2A Tudor inh inconclusive
Cc1ncc(COCc2ccccc2)c(CO)c1OCc1ccccc1	none (no result: BAZ2B inh, G9a inh, L3MBTL1 inh)
Cc1ccc(CNC(=O)CCN2C(=O)COc3ccc(C)cc32)cc1	none (no result: L3MBTL1 inh)
CC(=O)NNC(=S)NC(=O)c1ccccc1	G9a inh 6.3µM, JMJD2A Tudor inh 20µM
Cc1nc(SCc2nc3ccc(F)cc3[nH]2)c2oc3ccccc3c2n1	JMJD2A Tudor inh inconclusive (no result: BAZ2B inh, G9a inh)
CCC(=Nc1ccc(N)cc1)C1=C(O)C(C(=O)OC)C(C)(C)CC1=O (stereo unspecified)	BAZ2B inh inconclusive, G9a inh 50µM, L3MBTL1 inh 28µM
Cc1nc(SCc2nc3c(O)cccc3[nH]2)c2oc3ccccc3c2n1	JMJD2A Tudor inh 28.2µM (no result: BAZ2B inh, G9a inh)
C[n+]1ccccc1/C=C/c1ccc2ncccc2c1	BAZ2B inh inconclusive (no result: G9a inh)
CCCCNC(=O)c1ccc2c(=O)n(CCCOCC)c(=S)[nH]c2c1	none
COc1ccccc1C(c1c(O)cc(C)n(Cc2ccco2)c1=O)N1CCCCC1 (stereo unspecified)	none (no result: L3MBTL1 inh)
O=C(Nc1ncccc1O)c1ccc(NS(=O)(=O)c2ccc3[nH]c(=O)[nH]c3c2)cc1	BAZ2B inh 79µM, G9a inh 71µM
CC(=O)Nc1ccc(NC(=O)C(C)Sc2nc3ccccc3c(=O)n2CC2CCCO2)cc1 (stereo unspecified)	G9a inh inconclusive
CCN(c1ccccc1)S(=O)(=O)c1ccc(NC(=O)c2nc(S(C)(=O)=O)ncc2Cl)cc1	G9a inh 32µM, JMJD2A Tudor inh inconclusive (no result: L3MBTL1 inh)
Cc1ccc(C2C3=C(CC(C)(C)CC3=O)NC3=C2C(=O)c2ccccc23)cc1 (stereo unspecified)	BAZ2B inh 31.6µM, HP1b chromo inh inconclusive, G9a inh 14.1µM, JMJD2A Tudor inh 50.1µM, L3MBTL1 inh inconclusive
Cc1ccc(S(=O)(=O)N2CCN(c3nc(-c4ccncc4)nc4ccccc34)CC2)cc1	JMJD2A Tudor inh inconclusive (no result: BAZ2B inh, G9a inh, L3MBTL1 inh)
COC(=O)CN1C(=O)C(C)(C)c2cc(S(=O)(=O)Nc3ccc(Br)cc3F)ccc21	none (no result: L3MBTL1 inh)
C=CCn1c(SCC(=O)NCC2CCCO2)nc2scc(-c3ccc(OC)cc3)c2c1=O (stereo unspecified)	none (no result: L3MBTL1 inh)
Nc1ccccc1-c1n[nH]c(=S)s1	BAZ2B inh inconclusive, HP1b chromo inh inconclusive, G9a inh 0.63µM, JMJD2A Tudor inh 28µM
O=C(C(=O)N1CCCc2ccccc21)c1c[nH]c2ccccc12	none
O=C(CSc1nnc(Cn2c(=O)sc3ccccc32)n1-c1ccccc1)N1CCOCC1	G9a inh 44.7µM
COc1ccc(C(=O)NNC(=O)CCC(=O)NNC(=O)c2ccc(OC)cc2)cc1	BAZ2B inh 50.1µM, G9a inh 7.94µM (no result: L3MBTL1 inh)
CC1Cc2ccccc2N1C(=O)COC(=O)CCc1nc2ccccc2c(=O)[nH]1 (stereo unspecified)	JMJD2A Tudor inh 5.62µM
O=C1NC(=O)/C(=C/c2ccc3c(c2)OC(F)(F)O3)S1	none (no result: BAZ2B inh, HP1b chromo inh, JMJD2A Tudor inh, L3MBTL1 inh)
Cc1ccc(OCCN2C(=O)c3ccccc3C2=O)c([N+](=O)[O-])c1	none
CCOc1ccccc1NC(=O)Cn1c(=O)ccc2cc(S(=O)(=O)N3CCCC3)ccc21	none (no result: L3MBTL1 inh)
c1ccc(Nc2nc(-c3ccccc3)nc3ccccc23)cc1	none
COc1cc(CNCc2cccs2)ccc1OCc1cccs1	none
COc1ccc(C(=O)C2CCCN(Cc3ccc4nonc4c3)C2)cc1OC (stereo unspecified)	none
O=C(O)c1cc(-c2cc(C(=O)O)c3ccccc3n2)nc2ccccc12	none (no result: HP1b chromo inh, JMJD2A Tudor inh, L3MBTL1 inh)
O=C(CCC1CCCNC1)c1ccccc1 (stereo unspecified)	G9a inh 50µM (no result: HP1b chromo inh, JMJD2A Tudor inh)
O=S(=O)(c1ccc2c(c1)OCCO2)N1CCN(S(=O)(=O)c2cccs2)CC1	none (no result: BAZ2B inh, HP1b chromo inh, G9a inh, L3MBTL1 inh)
O=C(CSc1nc2scc(-c3ccco3)c2c(=O)n1-c1ccccc1)NCC1CCCO1 (stereo unspecified)	BAZ2B inh 35µM, G9a inh 8.9µM, JMJD2A Tudor inh inconclusive, L3MBTL1 inh inconclusive
O=C1S/C(=C\C=C\c2ccco2)C(=O)N1c1ccc(O)cc1	BAZ2B inh 44.7µM, HP1b chromo inh inconclusive, G9a inh 39.8µM, JMJD2A Tudor inh inconclusive, L3MBTL1 inh 15.8µM
c1cnc2ccc3c(c2c1)COCO3	none (no result: BAZ2B inh, G9a inh, L3MBTL1 inh)
COc1cc(NC(=O)CSc2nc3ccccc3nc2Cc2ccccc2OC)cc(OC)c1	none (no result: L3MBTL1 inh)
Cc1cc(=O)oc2cc(NC(=O)Cc3ccccc3)ccc12	none (no result: L3MBTL1 inh)
